Results published in PubChem BioAssay (NCATS).
Records with an inconclusive call do not appear. Values without a mark were called inactive. Activity calls are given as the source filed them. Calls come from the whole dose curve; as a rule, active = well fitted inhibition curve with a large enough effect; inconclusive = small, poorly fitted or top-dose-only effect; inactive = no such curve, though single readings can be large or run the other way.

test system: not listed separately; assay: qHTS to identify inhibitors of the type 1 interferon - major histocompatibility complex class I in skeletal muscle: primary screen against the NCATS Mechanism Interrogation Plate v5.0 (MIPE) Libary (AID 1347411); conditions: iHSKM cells + IFN-b, HiBiT-tagged MHC-I luminescence, 24 h; series mostly up to 45.8 µM; activity change, negative = inhibition: at the top concentration; note: nearly all actives have a fitted effect of over 65% in size; note: potency is the fitted concentration of half-maximal effect;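 for activity change, negative = inhibition: plate controls were vehicle for no effect and reference inhibitor for full effect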
Procedure, shortened: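 IFN-beta-driven (4 ng/ml) HLA-B-HiBit expression in CRISPR-tagged C25cl48 myoblasts; compounds 11-pt, 1:3, max 46 uM, 24 hr exposure; lytic NanoLuc complementation luminescence.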

Row | SMILES | activity change, negative = inhibition | Potency
1 | O=c1[nH]c2ccccc2n1CCCN1CCC(n2c(=O)[nH]c3cc(Cl)ccc32)CC1 | -15.1% | 
2 | N[C@@H](Cc1ccc(N(CCCl)CCCl)cc1)C(=O)O | -37.5% | 
3 | CC(O)(CS(=O)(=O)c1ccc(F)cc1)C(=O)Nc1ccc(C#N)c(C(F)(F)F)c1 (stereo not drawn) | -11.3% | 
4 | NCC1(CC(=O)O)CCCCC1 | -3.6% | 
5 | NN=C(N)N | -8.74% | 
6 | Cc1cccc(C)c1NC(=O)CN1CCCC1=O | -0.516% | 
7 | C[C@@H]1O[C@@H](O[C@H]2C[C@@H](O)[C@]3(CO)[C@H]4[C@H](O)C[C@]5(C)[C@@H](C6=CC(=O)OC6)CC[C@]5(O)[C@@H]4CC[C@]3(O)C2)[C@H](O)[C@H](O)[C@H]1O |  | 37 nM (active)
8 | CNCC(O)c1ccc(O)cc1 (stereo not drawn) | -13.9% | 
9 | Cn1c(CCCC(=O)O)nc2cc(N(CCCl)CCCl)ccc21 | -8.9% | 
10 | CN(C)[C@@H]1C(=O)C(C(N)=O)=C(O)[C@@]2(O)C(=O)C3=C(O)c4c(O)cccc4[C@@](C)(O)[C@H]3C[C@@H]12 | -19.9% | 

biological target: Protein phosphatase 1D (Homo sapiens) (UniProt O15297); assay: RapidFire Mass Spectrometry qHTS Assay for Modulators of WT P53-Induced Phosphatase 1 (WIP1) (AID 1347424); conditions: WIP1 dephosphorylation of phosphopeptide, RapidFire MS; series mostly up to 63 µM; activity change, negative = inhibition: at the top concentration;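 note: amount of dephosphorylated VEPPL-S-QETFS peptide product formed by WIP1; plate controls were DMSO wells for no effect and GSK830371 inhibitor control at 10 µM for full effect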
Procedure, shortened: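 RapidFire mass spectrometry measured dephosphorylated peptide after 5 min room-temperature reaction of 2 uM VEPPL-pS-QETFS with 10 nM WIP1 (50 mM Tris-HCl pH 7.5, 30 mM MgCl2, 0.1 mM EGTA, BSA), following 1 hr compound preincubation; 1 uM isotope-labelled product standard.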

Sequence of Protein phosphatase 1D (Homo sapiens) (O15297 whole entry, looked up): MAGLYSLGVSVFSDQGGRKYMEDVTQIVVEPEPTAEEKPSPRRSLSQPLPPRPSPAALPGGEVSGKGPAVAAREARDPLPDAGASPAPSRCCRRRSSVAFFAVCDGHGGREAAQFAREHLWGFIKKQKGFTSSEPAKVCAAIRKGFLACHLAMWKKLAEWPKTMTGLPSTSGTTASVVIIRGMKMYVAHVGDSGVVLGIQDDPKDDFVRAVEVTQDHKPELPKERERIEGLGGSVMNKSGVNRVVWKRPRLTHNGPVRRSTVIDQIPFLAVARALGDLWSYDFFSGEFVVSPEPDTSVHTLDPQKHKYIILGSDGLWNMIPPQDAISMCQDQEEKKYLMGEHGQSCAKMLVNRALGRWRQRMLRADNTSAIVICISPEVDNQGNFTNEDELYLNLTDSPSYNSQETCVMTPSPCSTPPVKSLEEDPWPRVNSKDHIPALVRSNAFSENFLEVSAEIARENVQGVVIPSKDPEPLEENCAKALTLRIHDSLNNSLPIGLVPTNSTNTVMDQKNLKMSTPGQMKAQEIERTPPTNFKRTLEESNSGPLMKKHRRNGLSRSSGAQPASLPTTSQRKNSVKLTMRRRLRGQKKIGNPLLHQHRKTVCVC

Row | SMILES | activity change, negative = inhibition
11 | CN1C[C@H](CNC(=O)OCc2ccccc2)C[C@@H]2c3cccc4c3c(cn4C)C[C@H]21 | 21.6%
12 | NCC(CC(=O)O)c1ccc(Cl)cc1 (stereo not drawn) | -7.37% [at 0.505 µM]
13 | O=c1[nH]c2ccccc2n1CCCN1CCC(n2c(=O)[nH]c3cc(Cl)ccc32)CC1 | 4.04%
14 | CCCN1CCC[C@@H]2Cc3[nH]ncc3C[C@H]21 | -3.17%
15 | N[C@@H](Cc1ccc(N(CCCl)CCCl)cc1)C(=O)O | 1.94%
16 | CCC1(C2=NCCN2)Cc2ccccc2O1 (stereo not drawn) | 0.449%
17 | Cc1ccc(S(=O)(=O)N[C@@H](CCCCN)C(=O)CCl)cc1 | -23.8%
18 | CCCN1CCC[C@@H]2Cc3nc(N)ncc3C[C@H]21 | -1.39%
19 | c1ccc(C2CC2)c(OCC2=NCCN2)c1 | 2.26%
20 | CC(C)=CCOc1c2occc2cc2ccc(=O)oc12 | -12.1%
21 | Cc1ncc(CNC(=O)N(CCCl)N=O)c(N)n1 | -12.4%
22 | NCC1(CC(=O)O)CCCCC1 | 6.13%
23 | N#CC(C#N)=Cc1ccc(O)c(O)c1 | -14.9%
24 | NN=C(N)N | -0.239%
25 | CC[C@@H](CO)NC(=O)[C@@H]1C=C2c3cccc4[nH]cc(c34)C[C@H]2N(C)C1 | -0.0264%
26 | COc1ccccc1N1CCNCC1 | -5.55%
27 | Cc1cccc(C)c1NC(=O)CN1CCCC1=O | -7.6%
28 | C[C@@H]1O[C@@H](O[C@H]2C[C@@H](O)[C@]3(CO)[C@H]4[C@H](O)C[C@]5(C)[C@@H](C6=CC(=O)OC6)CC[C@]5(O)[C@@H]4CC[C@]3(O)C2)[C@H](O)[C@H](O)[C@H]1O | 9.98%
29 | Nc1ccncc1 | -1.04%
30 | Cc1cccc(C)c1NC1=NCCCS1 | -1.45%
31 | CNCC(O)c1ccc(O)cc1 (stereo not drawn) | -9.94%
32 | Cn1c(CCCC(=O)O)nc2cc(N(CCCl)CCCl)ccc21 | -8.92%
33 | CC(=O)[C@H]1CC[C@H]2[C@@H]3CC[C@H]4C[C@](C)(O)CC[C@]4(C)[C@H]3CC[C@]12C | 19.9%
34 | CC[C@@H](CO)NC(=O)[C@@H]1C=C2c3cccc4c3c(cn4C)C[C@H]2N(C)C1 | -7.69%
35 | CC(=O)[C@H]1CC[C@H]2[C@@H]3CC[C@H]4C[C@H](O)CC[C@]4(C)[C@H]3C(=O)C[C@]12C | 6.09%
36 | COc1ccc(C(CN(C)C)C2(O)CCCCC2)cc1 (stereo not drawn) | 20.2%
37 | O=C1NCN(c2ccccc2)C12CCN(CC1COc3ccccc3O1)CC2 (stereo not drawn) | 8.39%
38 | NCC(O)c1ccc(O)cc1 (stereo not drawn) | -0.714%
